# Measurements from PMC7862700, “An all-to-all approach to the identification of sequence-specific readers for epigenetic DNA modifications on cytosine”.
# Columns and labels:
# Test in all cases: DAPPL (digital affinity profiling via proximity ligation, sequencing); 10 mM Tris-HCl pH 7.5, 50 mM NaCl, 1 mM DTT, 4% glycerol, room temperature, 30 min; GST-TFs on glutathione beads, 16-mer random dsDNA library, 0.1% formaldehyde crosslink after washing; high values mean tight binding
# Conditions in all cases: protein: recombinant; tags: N-terminal GST; dsDNA, one strand shown
# FLI1 = molecular target: T1, FLI1 (Homo sapiens, UniProt Q01543 1-452)
# T1 sequence: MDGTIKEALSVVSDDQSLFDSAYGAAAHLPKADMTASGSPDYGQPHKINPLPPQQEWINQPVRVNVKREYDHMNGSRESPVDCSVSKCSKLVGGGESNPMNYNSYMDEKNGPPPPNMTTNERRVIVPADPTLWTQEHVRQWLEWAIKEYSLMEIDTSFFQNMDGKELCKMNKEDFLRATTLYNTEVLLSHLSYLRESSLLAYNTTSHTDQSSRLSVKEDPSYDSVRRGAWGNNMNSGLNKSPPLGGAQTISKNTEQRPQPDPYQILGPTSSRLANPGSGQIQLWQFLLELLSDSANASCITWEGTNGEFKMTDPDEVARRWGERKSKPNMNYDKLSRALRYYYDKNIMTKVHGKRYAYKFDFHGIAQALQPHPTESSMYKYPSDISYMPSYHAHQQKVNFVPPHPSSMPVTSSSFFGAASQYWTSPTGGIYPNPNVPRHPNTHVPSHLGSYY
# Procedure, shortened: (§1)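 Binding signal is each hexamer's read frequency for a factor divided by its frequency in the tag-only sample. The factors were GST-fused human transcription factors from yeast, captured on glutathione beads, DNA-barcoded and pooled with that sample. Pools were incubated with 200 nmole of a random double-stranded 16-mer DNA library in Tris/NaCl/DTT/glycerol buffer at room temperature for 30 min, then washed, crosslinked with 0.1% formaldehyde, proximity-ligated with BsaI/T4 ligase (1 h, 37 °C), PCR-amplified and sequenced on an Illumina NextSeq500.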
# ELK1 = molecular target: T2, ELK1 (Homo sapiens, UniProt P19419 1-428)
# T2 sequence: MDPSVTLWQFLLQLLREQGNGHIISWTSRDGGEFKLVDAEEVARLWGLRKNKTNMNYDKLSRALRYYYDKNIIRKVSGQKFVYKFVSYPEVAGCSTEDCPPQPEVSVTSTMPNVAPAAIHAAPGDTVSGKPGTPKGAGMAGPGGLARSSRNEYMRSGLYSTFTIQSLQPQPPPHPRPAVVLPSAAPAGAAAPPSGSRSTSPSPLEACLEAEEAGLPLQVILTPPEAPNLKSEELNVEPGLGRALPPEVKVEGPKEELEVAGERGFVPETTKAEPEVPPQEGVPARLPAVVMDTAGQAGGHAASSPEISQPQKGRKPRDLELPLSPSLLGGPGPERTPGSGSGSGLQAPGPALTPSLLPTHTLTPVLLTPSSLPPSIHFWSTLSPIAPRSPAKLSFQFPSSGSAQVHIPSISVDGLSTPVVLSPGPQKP
# Procedure, shortened: as §1
# GABPA = molecular target: T3, GABPA (Homo sapiens, UniProt Q06546 1-454)
# T3 sequence: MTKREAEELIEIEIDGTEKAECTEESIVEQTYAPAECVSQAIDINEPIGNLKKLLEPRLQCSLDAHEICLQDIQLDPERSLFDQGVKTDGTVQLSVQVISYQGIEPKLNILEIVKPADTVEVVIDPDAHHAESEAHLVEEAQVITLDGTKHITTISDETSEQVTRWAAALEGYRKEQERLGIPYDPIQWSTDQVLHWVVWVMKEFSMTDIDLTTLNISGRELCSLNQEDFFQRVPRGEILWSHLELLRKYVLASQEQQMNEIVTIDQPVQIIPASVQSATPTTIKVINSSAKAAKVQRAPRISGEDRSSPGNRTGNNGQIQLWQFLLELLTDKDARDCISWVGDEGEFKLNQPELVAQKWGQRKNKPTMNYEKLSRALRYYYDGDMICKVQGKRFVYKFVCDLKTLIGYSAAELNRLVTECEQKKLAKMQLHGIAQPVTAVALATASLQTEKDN
# Procedure, shortened: as §1
# ERG = molecular target: T4, ERG (Homo sapiens, UniProt P11308 1-479)
# T4 sequence: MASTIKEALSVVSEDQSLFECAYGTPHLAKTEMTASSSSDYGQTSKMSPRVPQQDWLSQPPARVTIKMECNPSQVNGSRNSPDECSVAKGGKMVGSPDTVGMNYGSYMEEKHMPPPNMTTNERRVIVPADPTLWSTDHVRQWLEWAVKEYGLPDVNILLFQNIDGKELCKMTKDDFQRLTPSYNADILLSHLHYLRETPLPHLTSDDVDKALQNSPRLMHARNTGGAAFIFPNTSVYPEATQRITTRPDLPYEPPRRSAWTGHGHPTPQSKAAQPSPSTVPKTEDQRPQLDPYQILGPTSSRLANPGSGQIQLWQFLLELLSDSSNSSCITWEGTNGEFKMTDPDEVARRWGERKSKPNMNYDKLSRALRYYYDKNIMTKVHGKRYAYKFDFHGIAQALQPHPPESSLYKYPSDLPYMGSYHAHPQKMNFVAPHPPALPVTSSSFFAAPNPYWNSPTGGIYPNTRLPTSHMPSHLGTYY
# Procedure, shortened: as §1
# ELF1 = ELF1 (Homo sapiens, UniProt P32519 1-619)
# Chain of ELF1 (P32519 whole entry): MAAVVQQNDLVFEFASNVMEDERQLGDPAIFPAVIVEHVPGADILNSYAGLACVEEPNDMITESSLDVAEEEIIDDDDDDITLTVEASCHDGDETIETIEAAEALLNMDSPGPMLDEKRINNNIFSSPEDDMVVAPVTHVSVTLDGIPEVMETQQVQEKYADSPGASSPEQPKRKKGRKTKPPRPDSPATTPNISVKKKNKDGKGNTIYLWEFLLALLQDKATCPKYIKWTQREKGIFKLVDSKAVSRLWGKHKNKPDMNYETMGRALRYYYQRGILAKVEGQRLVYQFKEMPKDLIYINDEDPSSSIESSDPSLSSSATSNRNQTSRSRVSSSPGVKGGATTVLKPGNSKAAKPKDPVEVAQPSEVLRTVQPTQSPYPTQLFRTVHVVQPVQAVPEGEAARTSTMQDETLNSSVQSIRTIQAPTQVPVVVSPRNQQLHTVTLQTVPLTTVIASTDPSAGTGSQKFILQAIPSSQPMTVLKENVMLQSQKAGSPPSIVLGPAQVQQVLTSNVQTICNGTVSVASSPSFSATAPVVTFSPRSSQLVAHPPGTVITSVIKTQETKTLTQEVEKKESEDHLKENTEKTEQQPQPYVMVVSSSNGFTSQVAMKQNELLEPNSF
# Procedure, shortened: as §1
# SPI1 = SPI1 (Homo sapiens, UniProt P17947 1-270)
# Procedure, shortened: as §1
# SPIB = SPIB (Homo sapiens, UniProt Q01892 1-262)
# Chain of SPIB (Q01892 whole entry): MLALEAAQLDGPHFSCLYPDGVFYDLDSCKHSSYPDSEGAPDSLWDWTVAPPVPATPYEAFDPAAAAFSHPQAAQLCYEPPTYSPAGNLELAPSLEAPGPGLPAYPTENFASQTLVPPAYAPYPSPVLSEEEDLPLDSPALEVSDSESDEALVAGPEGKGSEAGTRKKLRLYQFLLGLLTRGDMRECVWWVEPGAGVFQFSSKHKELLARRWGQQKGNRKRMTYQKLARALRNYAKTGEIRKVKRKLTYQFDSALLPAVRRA
# Procedure, shortened: as §1
# FEV = molecular target: T5, FEV (Homo sapiens, UniProt Q99581 1-238)
# T5 sequence: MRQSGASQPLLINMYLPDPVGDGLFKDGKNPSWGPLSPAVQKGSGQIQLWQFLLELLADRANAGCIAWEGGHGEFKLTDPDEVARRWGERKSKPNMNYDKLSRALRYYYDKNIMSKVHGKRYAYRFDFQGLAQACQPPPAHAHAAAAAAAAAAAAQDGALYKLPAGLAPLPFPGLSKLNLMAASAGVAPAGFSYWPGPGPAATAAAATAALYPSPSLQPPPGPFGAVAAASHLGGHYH
# Procedure, shortened: as §1
# ETV5 = ETV5 (Homo sapiens, UniProt P41161 1-510)
# Chain of ETV5 (P41161 whole entry): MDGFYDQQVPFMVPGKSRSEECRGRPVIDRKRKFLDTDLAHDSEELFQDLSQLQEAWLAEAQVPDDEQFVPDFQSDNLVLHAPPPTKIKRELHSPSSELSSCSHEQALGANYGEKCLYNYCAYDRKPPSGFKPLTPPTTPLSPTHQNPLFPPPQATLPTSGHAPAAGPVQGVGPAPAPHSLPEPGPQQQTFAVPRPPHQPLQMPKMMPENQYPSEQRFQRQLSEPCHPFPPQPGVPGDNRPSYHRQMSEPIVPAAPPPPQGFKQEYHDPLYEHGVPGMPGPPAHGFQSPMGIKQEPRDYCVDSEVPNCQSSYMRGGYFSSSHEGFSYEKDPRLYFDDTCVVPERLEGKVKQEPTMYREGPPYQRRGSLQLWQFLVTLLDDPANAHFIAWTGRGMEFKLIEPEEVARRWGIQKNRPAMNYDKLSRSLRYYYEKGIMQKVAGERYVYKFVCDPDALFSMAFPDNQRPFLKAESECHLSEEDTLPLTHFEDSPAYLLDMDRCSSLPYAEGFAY
# Procedure, shortened: as §1
# ELF4 = ELF4 (Homo sapiens, UniProt Q99607 1-663)
# Chain of ELF4 (Q99607 whole entry): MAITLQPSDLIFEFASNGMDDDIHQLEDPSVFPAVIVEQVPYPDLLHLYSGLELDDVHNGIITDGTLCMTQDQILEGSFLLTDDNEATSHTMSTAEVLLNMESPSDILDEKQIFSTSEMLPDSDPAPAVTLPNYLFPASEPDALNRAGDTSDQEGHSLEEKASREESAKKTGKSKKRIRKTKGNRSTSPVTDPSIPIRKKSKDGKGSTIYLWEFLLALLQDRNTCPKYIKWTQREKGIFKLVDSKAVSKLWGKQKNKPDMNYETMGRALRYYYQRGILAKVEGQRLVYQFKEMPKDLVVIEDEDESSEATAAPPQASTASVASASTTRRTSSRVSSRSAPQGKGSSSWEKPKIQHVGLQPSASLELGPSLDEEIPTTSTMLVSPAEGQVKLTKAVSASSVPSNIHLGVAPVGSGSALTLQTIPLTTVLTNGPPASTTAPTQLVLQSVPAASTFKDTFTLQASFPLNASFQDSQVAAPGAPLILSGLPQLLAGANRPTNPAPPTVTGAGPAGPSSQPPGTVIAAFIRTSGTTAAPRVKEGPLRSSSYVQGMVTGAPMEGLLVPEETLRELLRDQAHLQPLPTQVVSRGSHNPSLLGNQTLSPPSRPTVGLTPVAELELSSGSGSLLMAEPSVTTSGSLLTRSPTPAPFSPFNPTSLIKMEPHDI
# Procedure, shortened: as §1
# ETV2 = molecular target: T6, ETV2 (Homo sapiens, UniProt O00321 1-342)
# T6 sequence: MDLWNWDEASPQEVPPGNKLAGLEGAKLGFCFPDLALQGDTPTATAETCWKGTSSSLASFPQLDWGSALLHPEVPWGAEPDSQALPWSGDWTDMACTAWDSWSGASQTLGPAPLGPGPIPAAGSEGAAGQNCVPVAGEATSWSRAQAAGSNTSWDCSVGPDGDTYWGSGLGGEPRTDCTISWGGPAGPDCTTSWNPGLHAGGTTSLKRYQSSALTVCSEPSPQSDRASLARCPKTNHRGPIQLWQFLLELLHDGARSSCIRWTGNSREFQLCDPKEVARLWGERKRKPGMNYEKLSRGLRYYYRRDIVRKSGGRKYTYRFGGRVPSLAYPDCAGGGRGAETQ
# Procedure, shortened: as §1
# ELF3 = molecular target: T7, ELF3 (Homo sapiens, UniProt P78545 1-371)
# T7 sequence: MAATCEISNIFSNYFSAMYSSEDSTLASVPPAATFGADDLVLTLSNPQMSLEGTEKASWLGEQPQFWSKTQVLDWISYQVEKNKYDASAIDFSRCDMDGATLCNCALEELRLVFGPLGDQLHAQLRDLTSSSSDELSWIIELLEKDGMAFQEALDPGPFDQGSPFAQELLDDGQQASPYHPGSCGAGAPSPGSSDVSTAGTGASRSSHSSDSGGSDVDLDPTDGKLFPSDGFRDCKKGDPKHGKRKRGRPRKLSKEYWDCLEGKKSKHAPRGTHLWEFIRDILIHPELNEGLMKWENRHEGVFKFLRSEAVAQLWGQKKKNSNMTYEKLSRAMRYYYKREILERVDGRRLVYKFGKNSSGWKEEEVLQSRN
# Procedure, shortened: as §1
# ETV1 = ETV1 (Homo sapiens, UniProt P50549 1-477)
# Chain of ETV1 (P50549 whole entry): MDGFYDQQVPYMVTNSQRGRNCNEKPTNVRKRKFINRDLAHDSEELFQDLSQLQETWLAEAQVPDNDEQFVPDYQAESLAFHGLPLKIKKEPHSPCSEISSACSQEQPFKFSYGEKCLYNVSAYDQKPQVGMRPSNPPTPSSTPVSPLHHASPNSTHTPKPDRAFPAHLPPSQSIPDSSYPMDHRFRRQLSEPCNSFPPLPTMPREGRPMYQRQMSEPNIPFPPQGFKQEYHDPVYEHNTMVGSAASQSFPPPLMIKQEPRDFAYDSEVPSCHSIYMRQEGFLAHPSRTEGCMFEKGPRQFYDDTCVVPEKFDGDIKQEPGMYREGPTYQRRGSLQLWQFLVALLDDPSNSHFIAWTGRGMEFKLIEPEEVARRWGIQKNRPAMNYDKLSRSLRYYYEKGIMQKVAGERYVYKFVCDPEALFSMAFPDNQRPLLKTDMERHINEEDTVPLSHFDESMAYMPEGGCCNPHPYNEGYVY
# Procedure, shortened: as §1
# ETV3L = molecular target: T8, ETV3L (Homo sapiens, UniProt Q6ZN32 1-361)
# T8 sequence: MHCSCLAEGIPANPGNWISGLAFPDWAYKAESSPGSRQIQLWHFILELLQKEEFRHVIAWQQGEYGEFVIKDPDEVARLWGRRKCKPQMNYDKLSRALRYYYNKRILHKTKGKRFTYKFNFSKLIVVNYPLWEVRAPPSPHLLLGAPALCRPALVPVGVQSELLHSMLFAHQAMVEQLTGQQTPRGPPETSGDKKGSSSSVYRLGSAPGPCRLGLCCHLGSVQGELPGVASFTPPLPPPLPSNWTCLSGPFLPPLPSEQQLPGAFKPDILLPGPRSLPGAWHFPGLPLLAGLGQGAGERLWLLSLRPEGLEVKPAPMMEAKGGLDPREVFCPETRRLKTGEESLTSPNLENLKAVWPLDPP
# Procedure, shortened: as §1
# ETS2 = molecular target: T9, ETS2 (Homo sapiens, UniProt P15036 1-469)
# T9 sequence: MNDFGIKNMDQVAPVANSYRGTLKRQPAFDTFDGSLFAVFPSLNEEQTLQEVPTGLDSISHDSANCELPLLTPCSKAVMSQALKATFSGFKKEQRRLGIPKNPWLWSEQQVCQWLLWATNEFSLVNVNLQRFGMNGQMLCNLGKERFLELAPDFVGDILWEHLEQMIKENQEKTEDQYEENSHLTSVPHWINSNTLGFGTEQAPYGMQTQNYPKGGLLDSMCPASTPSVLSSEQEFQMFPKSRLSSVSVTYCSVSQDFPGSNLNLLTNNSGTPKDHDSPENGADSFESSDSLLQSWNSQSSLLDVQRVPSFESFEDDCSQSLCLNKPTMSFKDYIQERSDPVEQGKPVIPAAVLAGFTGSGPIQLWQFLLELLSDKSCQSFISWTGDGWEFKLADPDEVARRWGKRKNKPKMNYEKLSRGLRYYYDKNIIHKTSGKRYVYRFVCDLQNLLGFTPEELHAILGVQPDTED
# Procedure, shortened: as §1
# ETV7 = molecular target: T10, ETV7 (Homo sapiens, UniProt Q9Y603 1-341)
# T10 sequence: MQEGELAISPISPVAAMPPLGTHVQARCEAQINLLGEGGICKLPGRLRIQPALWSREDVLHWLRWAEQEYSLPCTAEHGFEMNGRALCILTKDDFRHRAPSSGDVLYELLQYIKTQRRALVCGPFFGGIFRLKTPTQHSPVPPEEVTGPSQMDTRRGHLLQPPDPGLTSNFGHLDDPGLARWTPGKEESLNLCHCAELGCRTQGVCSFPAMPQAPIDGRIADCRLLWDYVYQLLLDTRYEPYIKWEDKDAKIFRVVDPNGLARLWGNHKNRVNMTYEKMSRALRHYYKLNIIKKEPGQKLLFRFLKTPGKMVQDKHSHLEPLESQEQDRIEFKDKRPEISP
# Procedure, shortened: as §1
# ETV3 = molecular target: T11, ETV3 (Homo sapiens, UniProt P41162-2 1-143)
# T11 sequence: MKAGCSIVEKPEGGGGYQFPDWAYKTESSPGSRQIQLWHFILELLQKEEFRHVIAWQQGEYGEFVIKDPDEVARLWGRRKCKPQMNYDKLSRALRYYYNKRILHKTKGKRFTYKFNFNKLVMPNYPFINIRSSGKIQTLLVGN
# Procedure, shortened: as §1
# ETV6 = ETV6 (Homo sapiens, UniProt P41212 1-452)
# Chain of ETV6 (P41212 whole entry): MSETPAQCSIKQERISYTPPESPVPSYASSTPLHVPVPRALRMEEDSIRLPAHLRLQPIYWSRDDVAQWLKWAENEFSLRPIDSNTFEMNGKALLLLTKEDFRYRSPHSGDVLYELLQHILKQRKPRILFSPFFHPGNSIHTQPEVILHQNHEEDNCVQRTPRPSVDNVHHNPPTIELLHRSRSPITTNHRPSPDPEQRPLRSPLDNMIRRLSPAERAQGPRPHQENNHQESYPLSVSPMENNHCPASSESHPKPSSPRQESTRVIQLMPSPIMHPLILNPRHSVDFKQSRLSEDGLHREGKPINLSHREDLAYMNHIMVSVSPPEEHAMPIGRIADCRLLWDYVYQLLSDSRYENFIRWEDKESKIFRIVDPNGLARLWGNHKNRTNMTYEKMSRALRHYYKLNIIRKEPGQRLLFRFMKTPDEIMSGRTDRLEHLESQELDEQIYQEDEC
# Procedure, shortened: as §1
sequence,measurement,setting,value
GGTATC,binding signal,FLI1,"1.11 fold enrichment (6-mer frequency, TF over GST control)"
same,binding signal,ELK1,"1.07 fold enrichment (6-mer frequency, TF over GST control)"
same,binding signal,GABPA,"1.06 fold enrichment (6-mer frequency, TF over GST control)"
same,binding signal,ERG,"1.07 fold enrichment (6-mer frequency, TF over GST control)"
same,binding signal,ELF1,"1.09 fold enrichment (6-mer frequency, TF over GST control)"
same,binding signal,SPI1,"1.02 fold enrichment (6-mer frequency, TF over GST control)"
same,binding signal,SPIB,"1.04 fold enrichment (6-mer frequency, TF over GST control)"
same,binding signal,FEV,"1.06 fold enrichment (6-mer frequency, TF over GST control)"
same,binding signal,ETV5,"1.06 fold enrichment (6-mer frequency, TF over GST control)"
same,binding signal,ELF4,"1.08 fold enrichment (6-mer frequency, TF over GST control)"
same,binding signal,ETV2,"1.23 fold enrichment (6-mer frequency, TF over GST control)"
same,binding signal,ELF3,"1.23 fold enrichment (6-mer frequency, TF over GST control)"
same,binding signal,ETV1,"1.1 fold enrichment (6-mer frequency, TF over GST control)"
same,binding signal,ETV3L,"1.02 fold enrichment (6-mer frequency, TF over GST control)"
same,binding signal,ETS2,"1.01 fold enrichment (6-mer frequency, TF over GST control)"
same,binding signal,ETV7,"1.06 fold enrichment (6-mer frequency, TF over GST control)"
same,binding signal,ETV3,"1.04 fold enrichment (6-mer frequency, TF over GST control)"
same,binding signal,ETV6,"1.03 fold enrichment (6-mer frequency, TF over GST control)"
